Screening data (PubChem)
HCV inhibitor: inhibitors of hepatitis C virus infection; 340,000 tested, 3.4% active; AID 651820; Huh7.5.1 HCVcc-Cre infection, luciferase reporter, 44 h; Potency, µM (highest dose often 41.8 µM), actives largely listed as inhibitors
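Cells seeded at 1,000/well and cultured 4 h, then compounds added followed by HCVcc-Cre virus (~0.5 moi). After 44 h further culture, luciferase substrate was added, plates held 15 min at room temperature, and luminescence read for 15 sec.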
Pf growth 48h: inhibits P. falciparum growth in the first generation, 48 h. P. falciparum luciferase growth in erythrocytes, 48 h. Potency, µM (top dose mostly 28.7 µM), most hits filed as inhibitors. 310,000 tested, 5.9% active
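Growth was read as firefly luciferase luminescence after a 48 h, 37 C, 5% CO2 exposure of compounds to reporter-bearing P. falciparum cultures (0.1% parasitemia, 2% hematocrit final) in Albumax-supplemented RPMI 1640.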
Pf growth 96h: P. falciparum growth inhibition at 96 hour, primary screen for plastid delayed-death inhibitors | P. falciparum luciferase reporter growth, 96 h | Potency, µM (titrated, usually from 28.7 µM), usual class: inhibitors | 320,000 tested, 6.9% active | AID 504834
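Erythrocytes infected with luciferase-expressing P. falciparum were dispensed at 2% hematocrit and 0.05% parasitemia (final), then incubated with compounds 96 hours at 37 C in 5% CO2. Luminescence after detection reagent addition reported growth.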
AmpC detergent: blocks E. coli AmpC beta-lactamase in detergent assay; AmpC hydrolysis of nitrocefin, absorbance 480 nm, 0.01% Triton; 370,000 tested, 0.041% active; AID 485294; Potency, µM (top dose mostly 114 µM), hits mostly inhibitors; note: nearly all actives have a fitted effect of over 25% in size
Target sequence (P00811 whole entry, looked up): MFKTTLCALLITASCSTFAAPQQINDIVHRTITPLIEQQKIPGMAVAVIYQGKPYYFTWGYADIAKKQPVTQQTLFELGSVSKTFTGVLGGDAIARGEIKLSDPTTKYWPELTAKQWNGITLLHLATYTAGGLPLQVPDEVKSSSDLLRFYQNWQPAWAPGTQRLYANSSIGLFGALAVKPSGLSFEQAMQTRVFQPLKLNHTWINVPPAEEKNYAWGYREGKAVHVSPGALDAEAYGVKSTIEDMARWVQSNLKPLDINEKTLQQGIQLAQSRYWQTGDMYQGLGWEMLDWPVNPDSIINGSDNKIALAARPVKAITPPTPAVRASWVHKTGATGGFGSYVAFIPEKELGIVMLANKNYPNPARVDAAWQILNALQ
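20 mM phosphate pH 7.0 + 0.01% (detergent screen) or 0.0001% Triton X-100; 5.3 nM AmpC reagent; cpd preinc 15 min RT; nitrocefin (800 uM stock) to start; A480 q20 s × 4 min; Activity was normalised to no-enzyme and no-compound control wells.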
AmpC inh no detg: inhibitors of E. coli AmpC beta-lactamase without detergent | AmpC nitrocefin hydrolysis, absorbance 480 nm, 0.0001% Triton | 330,000 tested, 0.52% active | Potency, µM (top dose mostly 57.1 µM), hits mostly inhibitors | AID 485341; note: nearly all actives have a fitted effect of over 20% in size
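AmpC (5.3 nM in the dispensed reagent) in 20 mM phosphate pH 7.0 with 0.01% (detergent screen) or 0.0001% Triton X-100 was preincubated with compounds for 15 min at room temperature. Nitrocefin was then added from an 800 uM solution, and hydrolysis was followed at 480 nm.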
AMA1-RON2 inh: AMA1-RON2 (P. falciparum) interaction inhibition | AlphaScreen AMA1-biotinylated RON2 peptide binding | Potency, µM (titrated, usually from 58.2 µM), usual class: inhibitors | 360,000 tested, 0.2% active | AID 720542; note: nearly all actives have a fitted effect of over 45% in size
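AMA1 (3D7) with his tag at 25 nM final met compounds first, then biotinylated RON2 peptide at 25 nM; detection used donor plus acceptor beads, 10 µg/mL apiece, read by AlphaScreen after 30 min at room temperature.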
A number is an active result; 0 = inactive; ? = inconclusive; - = no result given; [ ] = remark or other dose. Only some compounds are listed: those with a hit (about 11% of all), similar ones and a draw of the others. Calls come from the whole dose curve; as a rule, active = well fitted curve in the direction sought with a large enough effect; inconclusive = small, poorly fitted or top-dose-only effect, or another doubt; inactive = no such curve, though single readings can be large; an effect the other way counts as inactive or inconclusive.

SMILES | HCV inhibitor | Pf growth 48h | Pf growth 96h | AmpC detergent | AmpC inh no detg | AMA1-RON2 inh
O=C(N/N=C/c1ccco1)c1ccccc1OCc1ccc(Br)cc1 | ? | 0 | 13.1µM | 0 | 0 | 0
CC(C)(C)OC(=O)N/N=C\C=C\c1ccc2c(c1)OCO2 | 0 | 0 | 3.7µM | 0 | 0 | 0
COc1ccc2c(CCN)c[nH]c2c1 | 0 | - | ? | 0 | 0 | 0
CCc1ccc(OCCCC(=O)Nc2ccc(N3CCOCC3)cc2)cc1 | 0 | 0 | 7.4µM | 0 | 0 | 0
CCc1ccc(NC(=O)CN2C(=O)c3ccccc3Sc3ccc(C(=O)N4CCCC4)cc32)cc1 | - | - | - | 0 | - | -
CCc1ccccc1N(C(=O)c1snc(C(N)=O)c1N)C(C(=O)NCC1CCCO1)c1ccc(C)o1 (stereo not drawn) | ? | ? | 9.28µM | 0 | 0 | 0
COc1ccccc1-c1oc2ccccc2c1C#CC1(O)CCCCC1 | 0 | - | - | - | 0 | 0
CCN(Cc1ccccc1)C(=O)Cn1c(=O)cc(C)c2c(C)nn(-c3cccc(F)c3)c21 | - | - | - | 0 | - | -
COc1ccccc1OCCCCn1c(-c2ccc(Cl)cc2)nc2ccccc2c1=O | - | - | - | 0 | - | -
Cc1c(C)n(Cc2ccccc2)c2ccc(C(=O)OCCCN(C)C)cc12 | ? | ? | 4.15µM | 0 | 0 | ?
CC(=O)c1ccc(N2CCC(c3cc(-c4ccc(Cl)cc4)n[nH]3)CC2)c([N+](=O)[O-])c1 | ? | ? | ? | 0 | ? | 0
Cc1ccc(-n2nnc(-c3nc(-c4cccs4)no3)c2N)cc1C | - | - | - | 0 | - | -
COc1ccc(C(=O)Nc2ccc(Nc3ccccc3)cc2)cc1[N+](=O)[O-] | 11µM | 0 | 0 | ? | 0 | 0
Cc1ccc(S(=O)(=O)NNC(=O)c2ccncc2)cc1[N+](=O)[O-] | 0 | 0 | 1.85µM | 0 | 0 | 0
CCN(c1cccc(C)c1)S(=O)(=O)c1ccc(N2CCCCS2(=O)=O)cc1 | - | - | - | 0 | - | -
Cc1cc(C(=O)NCc2cccnc2)n(-c2ccccc2)n1 | 0 | 0 | 0 | ? | 0 | 0
COc1ccc2[nH]c3c(c2c1)CCNC3c1ccc([N+](=O)[O-])o1 (stereo not drawn) | 0 | 13.1µM | 0 | 0 | 0 | 0
COc1ccc(CCNC(=O)c2cc3sc(Cl)cc3n2C)cc1OC | ? | 0 | 9.3µM | ? | 50µM | 0
COc1ccc(C(=O)NC(=S)NC(C)C)cc1Br | ? | 0 | ? | 0 | 0 | 0
CC(C)(C)c1cc(NC(=O)Nc2ccccc2OC(F)(F)F)no1 | ? | 12µM | ? | 0 | 0 | 0
Cc1ccc(C(C)NC(=O)CSc2ccc(S(=O)(=O)N3CCOCC3)cn2)cc1C (stereo not drawn) | 0 | 11.7µM | ? | ? | 0 | 0[11.6 µM]
c1ccc(Cn2nnc3c(N4CCCCCC4)ncnc32)cc1 | 0 | ? | ? | 0 | 0 | 0
COC(=O)CSc1nc2c(c(-c3ccco3)c1C#N)CCCC2 | ? | 1.85µM | - | ? | 0 | 0
CCCCOc1ccc(C(=O)Nc2nc3c(s2)CC(C)CC3)cc1 (stereo not drawn) | - | - | - | 0 | - | -
COc1cccc(CN2CCN(Cc3ccc(O)c(OC)c3)CC2CCO)c1 (stereo not drawn) | 0 | 0 | 0 | 0 | 0 | 0
SMILES | HCV inhibitor | Pf growth 48h | Pf growth 96h | AmpC detergent | AmpC inh no detg | AMA1-RON2 inh
O=c1oc(-c2cccs2)nc2sc3c(c12)CCCC3 | 0 | - | 0 | 0 | 0 | 0
Cc1cc(=O)oc2c3c(cc(OCC(=O)NCC(=O)N[C@H](C(=O)O)C(C)C)c12)OC(C)(C)CC3 | 0 | 0 | 0 | ? | 0 | 0
Cc1sc(NC(=O)c2ccco2)c(C(c2cccnc2)N2CCN(CCO)CC2)c1C (stereo not drawn) | 0 | ? | ? | 0 | 0 | 0
Cc1ccc(-n2ncc(C(=O)N3CCN(C4CCCCC4)CC3)c2C2CCN(C(=O)OC(C)(C)C)CC2)cc1 | - | - | - | 0 | - | -
Cc1cc(C)n(-c2cc(Cl)ccc2[N+](=O)[O-])n1 | 0 | 0 | 0 | 0 | 0 | 0
C#CCOCCOCCOCCNc1nc(N2CCN(C(=O)CCCCCCCCCCNC(=O)[C@H](CO)n3cc(CCCSC)nn3)CC2)nc(N2CCN(C(=O)CCCCCCCCCCNC(=O)[C@H](CCCCN)n3cc(CCO)nn3)CC2)n1 | 0 | - | - | - | 0 | 0
CN1C(=O)C(C)(C)c2cc(S(=O)(=O)N3CCCC3C(=O)Nc3ccc(F)cc3)ccc21 (stereo not drawn) | - | - | - | 0 | - | -
